From PubChem BioAssay
A selection: hits, their analogues and other compounds. The true share with any hit is near 2.1%.
NRP1-CendR mod – alters CendR peptide binding to human NRP-1; inhibition, % at 25 µM; O14786; 360,000 tested, 0.85% active; FAM-RPARPAR peptide binding to NRP-1, fluorescence polarization;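 active means inhibition or corrected inhibition above about 18%, plus a signal ratio from 0.5 to 1.5, limit read from the data, passing the limit was not always enough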
PABP polyA inh – PABP-poly(A) binding inhibition; PABP-poly(A) RNA binding, fluorescence polarization; inhibition, % at 35 µM; 290,000 tested, 1% active; AID 2014;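 further: calls also rest on retests at 20 µM and on dose response follow-up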
Target sequence (P11940 whole entry, looked up): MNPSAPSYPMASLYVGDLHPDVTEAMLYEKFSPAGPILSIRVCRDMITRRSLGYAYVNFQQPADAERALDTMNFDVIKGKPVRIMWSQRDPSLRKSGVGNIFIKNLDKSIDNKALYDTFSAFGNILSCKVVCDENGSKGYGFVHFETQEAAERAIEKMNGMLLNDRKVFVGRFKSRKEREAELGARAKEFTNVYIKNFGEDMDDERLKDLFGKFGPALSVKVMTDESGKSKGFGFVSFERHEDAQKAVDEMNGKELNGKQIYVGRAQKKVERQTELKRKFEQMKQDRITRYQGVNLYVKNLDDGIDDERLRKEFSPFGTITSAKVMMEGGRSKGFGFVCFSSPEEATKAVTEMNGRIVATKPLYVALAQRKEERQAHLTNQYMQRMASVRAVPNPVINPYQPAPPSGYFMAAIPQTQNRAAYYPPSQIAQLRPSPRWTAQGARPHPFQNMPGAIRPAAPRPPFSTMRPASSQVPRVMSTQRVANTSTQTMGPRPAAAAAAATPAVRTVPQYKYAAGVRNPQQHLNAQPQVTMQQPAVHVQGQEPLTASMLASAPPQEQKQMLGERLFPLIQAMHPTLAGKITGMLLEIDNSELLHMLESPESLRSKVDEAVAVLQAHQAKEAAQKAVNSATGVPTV
PABP1 MLLE inh – inhibitors of microRNA-mediated deadenylation, human PABP1 MLLE binding. GST-MLLE / FITC-PAM2 fluorescence polarization. P11940. 360,000 tested, 0.36% active. inhibition, % at 20 µM; in the data active means inhibition above about 35%, passing the limit was not always enough;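 further: plate controls were DMSO wells with GST-MLLE for no effect and wells lacking GST-MLLE protein for full effect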
eIF4H inh – inhibitors of RNA binding by human eIF4H; 290,000 tested, 0.94% active; AID 2012; inhibition, % at 35 µM; eIF4H fluorescence polarization binding assay; Q15056;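 further: calls also rest on retests at 20 µM and on dose response follow-up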
* marks the source's active call; other numbers are inactive results; i = inactive; ? = inconclusive; / = no result given; + = active, no number. Unless noted, how the calls were made is not given here.

SMILES	NRP1-CendR mod	PABP polyA inh	PABP1 MLLE inh	eIF4H inh
O=S(=O)(NC1CCCCCCC1)OCC(Cl)(Cl)Cl	22*	12	-9	6
CCc1ccccc1N1C(=O)NC(=O)/C(=C\c2cc(C)n(C)c2C)C1=O	-21	?	-4	66*
CCN1CCN(C(=O)COc2ccc(S(=O)(=O)N3CCOCC3)cc2Cl)CC1	10	1	5	16
COC(=O)C1=C(c2cc3ccccc3s2)C[C@@H]2CC[C@H]1N2C	22*	/	4	/
CC1(C)C(=O)CCC2C1=CCC1C2CCC2(C)C(O)CCC12 (stereo unspecified)	-2	/	1	/
Cc1cc(/C=C2\C(=O)NC(=O)N(c3ccccc3F)C2=O)c(C)n1-c1cc(C(=O)O)cc(C(=O)O)c1	-122	47*	16	65
C[C@@H]1CN([C@H](C)CO)C(=O)CCCn2nncc2CO[C@@H]1CN(C)C(=O)Oc1cccc2ccccc12	-7	/	-24	/
C=Cn1ccnc1P(=S)(c1ccccc1)c1nccn1C=C	10	91	0	+
C1=C(c2c[nH]c3ccccc23)CCNC1	/	82*	/	95*
c1ccc2c(c1)cc1ccc3cccc4ccc2c1c34	-2	/	31	/
COc1ccc(OC)c(C(O)C(C)N)c1 (stereo unspecified)	19*	-6	0	1
COc1cc(O)c2c(c1)/C=C/C[C@H](O)[C@H](O)C(=O)CCC[C@H](C)OC2=O	-6	/	3	/
CC(C)c1ccc(N2C(=O)CC(=O)NC2=O)cc1	-23	18*	-47	?
O=C(NC(=S)N1C[C@H]2C[C@H](C1)c1cccc(=O)n1C2)c1ccc(Cl)cc1	2	2	42*	4
Fc1ccc(CNCCc2ccc3c(c2)OCO3)cc1	-2	-2	1	8
N/C(=N\N=C/c1ccc(-c2ccc(O)c(C(=O)O)c2)o1)N[N+](=O)[O-]	-32	60*	8	103*
O=c1[nH]c(=S)[nH]c(O)c1N=Nc1ccc2c(c1)OCCO2	-138	?	-62	?
CC/C(=N\Nc1cccc2ccccc12)c1c(O)[nH]c(=O)[nH]c1=O	-31	-6	-9	54*
Cc1cc(C=C2C(=O)NC(=O)NC2=O)c(C)n1-c1ccc2c(c1)OCO2	-79	15	-15	65
CCN1CCN(S(=O)(=O)c2ccc(Cl)nc2)CC1	28*	-6	2	-2
O=S(=O)(NC1CCCC1)OCC(Cl)(Cl)Cl	9	-1	-7	-10
Cc1ccc(Sc2ccc(C=C3C(=O)N(C)C(=O)N(C)C3=O)o2)cc1	-12	118*	21	?
COC(=O)C1=C(c2ccc(F)cc2F)C[C@@H]2CC[C@H]1N2C(=O)N1CCCC1	28*	/	5	/
Cc1cc(/C=C2/C(=O)NC(=O)N(Cc3ccco3)C2=O)c(C)n1-c1ccccc1O	-13	-6	-13	1
Cn1c(O)c(C=Nc2ccccc2Sc2ccccc2)c(=O)n(C)c1=O	7	+	2	87
SMILES	NRP1-CendR mod	PABP polyA inh	PABP1 MLLE inh	eIF4H inh
O=c1cc(C(F)(F)F)c2cc3c4c(c2o1)CCCN4CCC3	134	125*	i	?
CCOC(=O)[C@]12Cc3cc(OC)ccc3[C@H]1N(C(C)C)C(=O)c1cc(OC)ccc12	-11	/	/	/
Cc1cc(/C=C2\C(=O)NC(=O)N(C)C2=O)c(C)n1-c1ccc2c(c1)OCO2	2	60	1	73
Cc1cc2c(C(C)C)c(O)c(O)c(C=O)c2c(O)c1-c1c(C)cc2c(C(C)C)c(O)c(O)c(C=O)c2c1O	-65	+	9	95
CN1CN(c2ccccc2)C2(CCN(CCCSc3ccccc3NC(=O)/C=C/c3ccccc3)CC2)C1=O	11	/	-10	/
CN(C)P(=O)(CCl)Nc1ccccc1 (stereo unspecified)	1	18*	10	96*
CC1(C)CN=C(Nc2ccc(F)c(F)c2)S1	9	11	-6	-2
CN(C)CP(=O)(Nc1ccccc1)N(C)C (stereo unspecified)	8	12	3	10
O=C1c2ccccc2-c2cc3ccccc3cc21	20	/	46*	/
CN(Cc1cccc(-c2ccncc2)c1)C(=O)Oc1ccc([N+](=O)[O-])cc1	-6	/	/	/
COc1ccc(N=Cc2c(O)n(Cc3ccccc3)c(=S)[nH]c2=O)c(OC)c1	-50	?	-34	?
CCOc1ccc(N2C(=O)/C(=C/c3ccco3)C(=O)NC2=S)cc1	-40	11	-6	23
Cc1ccccc1N1C(=O)/C(=C/c2ccco2)C(=O)NC1=S	/	74*	/	75*
